Screening data: PubChem, National Center for Advancing Translational Sciences (NCATS)
An excerpt weighted towards active compounds, which were near 14% of everything screened.
Shiga inhibitor = Shiga toxin inhibition. AID 2315. inhibition, % at 38.7 µM. Vero cells, Shiga toxin protein synthesis inhibition reporter. actives 9.2% (n = 290,000); in the data active means inhibition mostly above about 28%, no sharp cut-off; inactive means mostly below about 43%
FBPA Giardia inh = Giardia lamblia aldolase inhibition; A8B2U2; Potency, µM (titrated, usually from 59.6 µM), most hits filed as inhibitors; actives 0.71% (n = 290,000); purified Giardia FBPA; further: nearly all actives have a fitted effect of over 55% in size
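Giardia FBPA (40 nM reagent) was preincubated 10 min at RT with compound (up to 57.5 uM final), then substrate plus GAPDH/TPI/NAD/arsenate coupling system with diaphorase/resazurin was added; resorufin fluorescence (525/598 nm) was read after 20 min.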
Cycloheximide cs = counter-screen for Shiga toxin inhibitors: cycloheximide protein synthesis inhibition; max response, %; actives 12% (n = 300,000); AID 2314; cell reporter, cycloheximide protein synthesis inhibition counterscreen; in the data active means max response mostly above about 13%, no sharp cut-off; inactive means mostly below about 14%; further: read at 38.3 µM for the half of the compounds with a filed dose
LmPK inhibitor = LmPK (Leishmania mexicana) enzyme inhibition; AID 1721; Q27686; actives 0.37% (n = 290,000); Potency, µM (top dose mostly 57.5 µM), most hits filed as inhibitors; purified LmPK, Kinase-Glo ATP luminescence, 1 h
Target sequence (Q27686 whole entry, looked up): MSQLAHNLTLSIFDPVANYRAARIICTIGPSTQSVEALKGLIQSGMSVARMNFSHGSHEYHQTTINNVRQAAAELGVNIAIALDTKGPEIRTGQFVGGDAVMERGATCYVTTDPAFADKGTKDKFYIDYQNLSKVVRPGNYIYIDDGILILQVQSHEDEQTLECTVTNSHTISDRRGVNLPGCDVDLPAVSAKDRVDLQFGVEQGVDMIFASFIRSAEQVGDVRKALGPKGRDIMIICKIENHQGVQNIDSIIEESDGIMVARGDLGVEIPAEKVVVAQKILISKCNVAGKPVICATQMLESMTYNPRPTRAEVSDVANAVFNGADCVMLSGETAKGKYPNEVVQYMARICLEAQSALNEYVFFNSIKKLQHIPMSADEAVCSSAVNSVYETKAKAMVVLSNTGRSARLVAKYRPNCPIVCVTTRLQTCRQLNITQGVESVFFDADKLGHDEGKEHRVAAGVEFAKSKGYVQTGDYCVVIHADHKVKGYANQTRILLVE
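In 50 mM imidazole pH 7.2 with 7 mM MgCl2, LmPK (0.1 nM) turned over PEP (0.5 mM) and ADP (0.1 mM) for 1 h at room temperature. Luciferase read-out of ATP.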
NS1 inh = blocks influenza NS1 protein function. Potency, µM (doses to about 46.1 µM). actives 0.4% (n = 270,000). AID 2326; calls by dose curve; further: actives are rising curves; nearly all actives have a fitted effect of over 50% in size
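A cell-based growth assay was used: compounds that relieve NS1-induced slow growth of budding yeast raise OD600. Assay medium was yeast nitrogen base with ammonium sulphate and -URA supplement, pH 6.0, with 2% galactose.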
Numbers stand for hits; [ ] = remark or other dose. Unless noted, the call rests on the fitted dose curve; in most records, active means well fitted curve in the direction sought with a large enough effect; inconclusive means small, poorly fitted or top-dose-only effect, or another doubt; inactive means no such curve, though single readings can be large; an effect the other way counts as inactive or inconclusive.

Screening COc1ccc(NC2CCCN(C(=O)c3cn(C)c4ccccc34)C2)cc1 (stereo not drawn) returned Shiga inhibitor inactive, FBPA Giardia inh inactive, Cycloheximide cs inactive, LmPK inhibitor inactive and NS1 inh inactive.
Cc1ccc(-c2cn3nc(-c4ccccc4)c(-c4ccccc4)nc3n2)cc1 was read as Shiga inhibitor inactive, FBPA Giardia inh inactive, Cycloheximide cs 16, LmPK inhibitor inactive and NS1 inh inactive.
CCOc1ccc2nc(NC(=O)C3=NNC(=O)CC3)sc2c1 was read as Shiga inhibitor inactive, FBPA Giardia inh inactive, Cycloheximide cs 17 and LmPK inhibitor inactive.
For CCCCC(=O)Nc1cccc(-c2cn3ccccc3n2)c1 the results were Shiga inhibitor inactive, FBPA Giardia inh inactive, Cycloheximide cs 29, LmPK inhibitor inactive and NS1 inh inactive.
Cc1ccc(C(=O)N/C(=C/C=C\c2ccccc2)C(=O)NCc2ccco2)cc1 was read as Shiga inhibitor inactive, FBPA Giardia inh inactive, Cycloheximide cs 17, LmPK inhibitor inactive and NS1 inh inconclusive.
`CCOC(=O)C1=C(C)NC(=O)CC1c1cc2c(cc1[N+](=O)[O-])OCO2` (stereo not drawn) gave Shiga inhibitor inactive, FBPA Giardia inh 13µM, Cycloheximide cs inactive and LmPK inhibitor inactive[11.5 µM].
`COc1ccc(C(CC(=O)O)NS(=O)(=O)c2ccc3c(c2)NC(=O)CO3)cc1` (stereo not drawn) gave Shiga inhibitor inactive, Cycloheximide cs inactive, LmPK inhibitor inactive and NS1 inh inactive.
COc1ccc(-n2ccn3c(CCC(=O)N4CCN(c5cccc(C)c5C)CC4)nnc3c2=O)cc1 was read as Shiga inhibitor inactive, Cycloheximide cs inactive, LmPK inhibitor inactive and NS1 inh inactive.
For O=C1CCCC=C1[C@@H](O)CCOCc1ccccc1 the results were FBPA Giardia inh inactive[12.9 µM].
COc1ccc2c(c1)c1c(c(=O)n(-c3ccc(OC)c(OC)c3)c(=O)n1Cc1ccccc1C)n2C was read as Shiga inhibitor inactive and Cycloheximide cs inactive.
`Cc1nn(CC2CCCCC2)c(N)c1-c1ccccc1` gave Shiga inhibitor 64.5, FBPA Giardia inh inactive, Cycloheximide cs 44.1, LmPK inhibitor inactive and NS1 inh inactive.
For CCN1CCN(S(=O)(=O)c2c[nH]c(C(=O)OC)c2)CC1 the results were Shiga inhibitor inactive, FBPA Giardia inh inactive, Cycloheximide cs inactive, LmPK inhibitor inactive and NS1 inh inactive.
Screening COc1ccccc1Oc1ncnc2c1oc1ccccc12 returned Shiga inhibitor inactive, FBPA Giardia inh inactive, Cycloheximide cs 21, LmPK inhibitor inactive and NS1 inh inactive.
Screening O=C(COc1ccc2ccccc2c1Br)Nc1ccncc1 returned Shiga inhibitor 74, Cycloheximide cs 28, LmPK inhibitor inactive and NS1 inh inactive.
COc1ccc(-c2nnc(SCc3ccccc3F)o2)cc1OC was read as Shiga inhibitor 52, FBPA Giardia inh inactive, Cycloheximide cs inactive, LmPK inhibitor inactive and NS1 inh inactive.
CCOCCCNC(=O)c1ccc2c(c1)ncn2-c1ccccc1OC was read as Shiga inhibitor inactive, FBPA Giardia inh inactive, Cycloheximide cs inactive, LmPK inhibitor inactive and NS1 inh inactive.
O=C(c1ccncc1)N1CCC2(CC1)CN(c1ccccn1)C2 was read as FBPA Giardia inh inactive.
CN(C)C(=S)SCC(=O)Nc1ccc(Cl)cc1Cl was read as Shiga inhibitor 110, FBPA Giardia inh inactive, Cycloheximide cs 24, LmPK inhibitor inactive and NS1 inh inactive.
Screening NC1=NC(=O)/C(=C\c2ccc(-c3ccc(Cl)cc3)o2)S1 returned Shiga inhibitor 30, FBPA Giardia inh inactive, Cycloheximide cs 13, LmPK inhibitor inactive and NS1 inh inactive.
CCOC(=O)/C=C1\NC(C)(C)Cc2cc(OC)c(OC)cc21 was read as Shiga inhibitor inactive, FBPA Giardia inh inactive, Cycloheximide cs inactive, LmPK inhibitor inactive and NS1 inh inactive.
O=C(c1cc(-c2ccccc2)on1)N1CCCc2ccccc21 was read as Shiga inhibitor 61, FBPA Giardia inh inactive, Cycloheximide cs 50, LmPK inhibitor inactive and NS1 inh inactive.
CN(CC1CCCO1)S(=O)(=O)c1ccc(C(=O)Nc2nccs2)cc1 (stereo not drawn) was read as Shiga inhibitor 22, FBPA Giardia inh inactive, Cycloheximide cs 24, LmPK inhibitor inactive and NS1 inh inactive.
O=C(CN(Cc1ccc(F)cc1)C(=O)CNS(=O)(=O)c1ccccc1)NCc1ccco1 was read as Shiga inhibitor inactive, FBPA Giardia inh inactive, Cycloheximide cs inactive, LmPK inhibitor inactive and NS1 inh inactive.
CN(CCCC(=O)NCc1ccc2c(c1)OCO2)S(=O)(=O)c1ccc([N+](=O)[O-])cc1 was read as Shiga inhibitor inactive, FBPA Giardia inh inactive, Cycloheximide cs inactive, LmPK inhibitor inactive and NS1 inh inactive.
Screening O=C1c2ccccc2CN1c1ccccc1 returned Shiga inhibitor 54, FBPA Giardia inh inactive, Cycloheximide cs 38, LmPK inhibitor inactive and NS1 inh inactive.
COc1cccc(N=Nc2ccc(O)c3ncccc23)c1 was read as Shiga inhibitor 89, FBPA Giardia inh inconclusive, Cycloheximide cs 13, LmPK inhibitor inactive and NS1 inh inactive.
`COc1ccc2c(c1OC)C(=O)N(c1cccc(C)c1)C2=O` gave Shiga inhibitor inactive, FBPA Giardia inh inactive, Cycloheximide cs 43.4, LmPK inhibitor inactive and NS1 inh inactive.
For CCN(CC(=O)NCc1ccc(Cl)cc1)C(=O)c1ccc(C#N)cc1 the results were Shiga inhibitor inactive, FBPA Giardia inh inactive, Cycloheximide cs inactive, LmPK inhibitor inactive and NS1 inh inactive.
`CCCCNC(=S)NNC(=O)c1csc(C(C)C)c1` gave Shiga inhibitor 30, FBPA Giardia inh inactive, Cycloheximide cs inactive, LmPK inhibitor inactive and NS1 inh inactive.
Cc1cccc(OCC(=O)O/N=C(\N)c2ccc(Cl)cc2)c1 was read as Shiga inhibitor inactive, FBPA Giardia inh inactive, Cycloheximide cs inactive, LmPK inhibitor inactive and NS1 inh inactive.
For COc1cccc(/C=C/C(=O)N2CCN(c3ccccn3)CC2)c1 the results were Shiga inhibitor inactive, Cycloheximide cs inactive, LmPK inhibitor inactive and NS1 inh inactive.
`COc1cc(C(=O)Nc2nccs2)c(Br)c(OC)c1OC` gave Shiga inhibitor inactive, FBPA Giardia inh inactive, Cycloheximide cs inactive, LmPK inhibitor inactive and NS1 inh inactive.
`COc1ccc([C@]23Cc4ccccc4C(O2)C2=C(CC4(CCCCC4)OC2=O)O3)cc1` gave Shiga inhibitor active, FBPA Giardia inh inactive[12.9 µM], Cycloheximide cs 37, LmPK inhibitor inactive[11.5 µM] and NS1 inh inactive.
`COC(=O)[C@@H]1C[C@@H]2CC[C@@H](O)C[C@@H]2N1Cc1ccc(C)s1` gave FBPA Giardia inh inactive.
COc1ccc2c(c1)CCc1cn3nc(C)cc3nc1-2 was read as Shiga inhibitor inactive, FBPA Giardia inh 17.7µM, Cycloheximide cs inactive, LmPK inhibitor inactive and NS1 inh inactive.
Screening Cc1ccc(N/C=C(/C#N)c2ccsc2)cc1 returned Shiga inhibitor 132, FBPA Giardia inh inactive, Cycloheximide cs 41, LmPK inhibitor inactive and NS1 inh inactive.
CC1CC(C)CN(C(=O)Cn2c(=O)n(CCCC(=O)NCc3ccco3)c(=O)c3sccc32)C1 (stereo not drawn) was read as Shiga inhibitor inactive, FBPA Giardia inh inactive, Cycloheximide cs inactive, LmPK inhibitor inactive and NS1 inh inactive.
